# Screen size: about 48,000 compounds; about 13,000 (27%) showed an effect of 50% or more. The list shows a part of the results.
# Test system: Wolbachia pipientis
# Test: Anti-Wolbachia Cell-Based Screen
# Assay type: functional
# Parameters: scale not given: in the data most compounds retested in dose-response had high values
# Settings: 5 µM
row,SMILES,Percent Effect
1,CS(=O)(=O)CCC(=O)N1CCC2(CCCN(C3CCOCC3)C2=O)C1 (stereo not given),-5.583%
2,Cc1n[nH]c(C2CN(C(=O)c3ccnc(C4CC4)n3)CCO2)n1 (stereo not given),-13.72%
3,CCc1ccc(CC)c(NCC(=O)N2CCCC(NC(C)=O)C2)c1 (stereo not given),8.422%
4,O=C1CN(CC2CC2)Cc2nc(NCCc3ccccn3)sc21,91.68%
5,CC(C)c1cc(C(=O)NCCn2nnc3ccccc32)no1,-3.58%
6,CCc1cc(NCc2ccc(-n3cncn3)c(C)c2)n(C)n1,-10.44%
7,COCCn1c2c(ccc1=O)CC(NCc1cnn(C)c1)CC2 (stereo not given),90.26%
8,O=C(NCCn1ccnc1)N1CCCN(Cc2cccs2)CC1,115.6%
9,Cc1csc(C2(NCc3ccc(OCC(F)F)cc3)CCCC2)n1,-12.46%
10,Cc1ccc2nc(C3CCCN(Cc4ccccc4)C3)nc(O)c2c1 (stereo not given),104.3%
11,CCCC(=O)Nc1ccc2c(c1)C1(CCOCC1)CN2CCOC.O=C(O)C(F)(F)F,114.8%
12,CNC(=O)N1CCc2cc(C(=O)N(C)C)c(NCC3CC3)nc2CC1.O=C(O)C(F)(F)F,7.418%
13,CN(CC(F)(F)F)C(=O)CNC(=O)N1CCC(N2CCCC2)C1 (stereo not given),94.48%
14,N#Cc1cc(F)c(NCCc2cccnc2)c(F)c1,0.2383%
15,CC(C)NC(=O)N1CCN(CC2CC2)c2ncccc2C1.O=C(O)C(F)(F)F,-7.83%
16,O=C(Nc1ccccc1F)NC1(CO)CCOCC1,2.484%
17,O=C(Nc1cc(-n2cccc2)ccc1F)N1CCCC1,-21.77%
18,O=C(O)C(F)(F)F.O=C1N(c2ccsc2)CCC12CCCN(CC1CC1)C2 (stereo not given),0.74%
19,O=C(NC1CCS(=O)(=O)c2ccccc21)c1sccc1C1CC1 (stereo not given),-7.789%
20,CN(Cc1cccc(F)c1)C(=O)CS(=O)(=O)Cc1c(Cl)cccc1Cl,-4.804%
21,Cc1ccc(CN2CCC[C@]3(C(=O)O)CN(CC4CC4)C[C@@H]3C2)s1.O=C(O)C(F)(F)F.O=C(O)C(F)(F)F,98.43%
22,CC(=O)N1CCCCC1c1nc(C)cc(-c2ccccc2C(=O)O)n1 (stereo not given),100.6%
23,O=C1CCCCN1CCC(=O)N1CCCCC1c1ccc(F)cc1 (stereo not given),-7.872%
24,COc1ccc(C(=O)N2CC[C@@H](N3CCC(O)CC3)[C@H](O)C2)cc1C,-6.669%

row,SMILES,Percent Effect
1,CC(=O)C(C)CC(=O)N(Cc1cccc(C)c1)C(C)C (stereo not given),-23.01%
2,CNC(=O)CCCNc1cc(C)nc2cc(C)nn12,1.816%
3,CC(=O)N1CC[C@H]2OCC[C@@]2(C(=O)NCc2ccco2)C1,16.6%
4,O=C(NCCC1=CCCCC1)c1n[nH]c2c1CCCC2,109.4%
5,O=C1NCc2ccc(NC(=O)C3CCCN3c3nccs3)cc21 (stereo not given),-9.996%
6,COc1ccccc1CC1CCN(C(=O)CCc2ccccn2)CC1,-10.18%
7,CCn1cc(S(=O)(=O)N2CCCC3(CC=CNC3=O)C2)c(C)n1 (stereo not given),118.1%
8,COc1ccc(CNC(=O)NCc2ccc(C)cc2)cn1,-5.418%
9,Cc1ccc(C)c(C(O)CN(C)Cc2nnc3ccccn23)c1 (stereo not given),-3.237%
10,Cc1ccc(CNC(CCO)C2CCCCC2)nc1 (stereo not given),14.22%
11,Cc1c(CN2CCc3[nH]cnc3C2C(=O)O)[nH]c2ccc(F)cc12 (stereo not given),4.217%
12,c1cnn(CC2CN(Cc3nc(-c4ccsc4)no3)CCO2)c1 (stereo not given),-8.782%
13,CN(CC(=O)NC(C)(C#N)C1CC1)Cc1nc2ccccc2n1C (stereo not given),-1.45%
14,Cc1ccc(CN2CCC3(CC(C(=O)NCC4CC4)=NO3)C2)s1 (stereo not given),-2.379%
15,CN(C)CC(=O)N1Cc2nc(C(=O)NCc3ccncc3)oc2C1,-11.57%
16,CCN1CCC2(CC1)CC(NC(=O)N(C)C)c1cc(C)ccc12.O=C(O)C(F)(F)F (stereo not given),-13.82%
17,CCOC(CC)C(=O)NCc1cccc(N2CCCCC2=O)c1 (stereo not given),-0.7778%
18,COc1ccc(CNc2ncc(-c3cc(C)no3)c(C(C)C)n2)cc1,97.64%
19,Cc1nc(NC(=O)C(C)N2CCN(c3ccccc3F)CC2)sc1C (stereo not given),2.631%
20,CCNC(=O)c1ccc2c(c1)nc1n2CCN(C(C)C)C1,109.5%
21,NC(=O)CN1CC2(CCC1=O)CCN(Cc1cc(F)cc(F)c1)CC2,6.606%
22,Cn1cc(C2CCCN2C(=O)c2cnc(C3CC3)s2)cn1 (stereo not given),90.11%
23,CCc1noc(C)c1-c1nc(Cc2cccs2)nn1C1CCN(C)CC1,-27.77%
24,Cn1cccc1CN1CCc2c(nc(-c3ccccn3)[nH]c2=O)C1,114.7%

row,SMILES,Percent Effect
1,Cn1cncc1-c1nnc([C@H]2CCN(CC(C)(C)C)C2)o1,-4.073%
2,COc1c(F)ccc(C(=O)N2CC[C@H](CO)[C@@H](O)C2)c1F,0.1381%
3,CCN(CC)CC(=O)Nc1ccc(-n2ccc(C(N)=O)n2)cc1,-9.684%
4,COC(=O)N1CC[C@@]2(O)CCCC[C@H]2[C@@H]1c1ccc2c(c1)OCO2,122.6%
5,COCCOCC(=O)Nc1ccc(F)cc1C,92.33%
6,O=C(CNc1cc(-c2ccccc2)nc2ccnn12)NC1CC1,-3.438%
7,NC(=O)c1cc(C2CCCN(CCOCC(F)(F)F)C2)n[nH]1 (stereo not given),-1.839%
8,Cc1cnn(CC2CCCCN2Cc2nc(-c3ccoc3)no2)c1 (stereo not given),6.468%
9,CCNC(=O)CCc1c(C)nc2cc(O)nn2c1C,5.527%
10,CS(=O)(=O)N1CCc2sc(C(=O)NCc3ccncc3)cc21,102.3%
11,Cl.O=C(c1ccoc1)N1CCC(NCc2ccccc2Cl)CC1,-26.85%
12,C=C(C)COc1ccc(C(=O)NCCn2c(C)cc(C)nc2=O)cc1,3.763%
13,CCOCC(=O)NCCc1ccc(I)s1,-15.02%
14,O=C1O[C@@H]2CN(c3ncccn3)C[C@@H]2N1CCCc1ccc(F)cc1,0.8552%
15,O=C(c1ccsc1)N1CC(C(=O)N2CCOCC2)C2(CCOCC2)C1 (stereo not given),-0.6494%
16,O=C1CC(NS(=O)(=O)N2CCOCC2)CN1CCc1ccccc1 (stereo not given),3.785%
17,Cc1ccc(C(=O)N2CCO[C@H]3[C@H](OCCN(C)C)CC[C@@H]32)cn1,110.3%
18,CCOc1ccccc1CSCCn1nc2ccccn2c1=O,-0.2652%
19,CN1C(=O)C(c2cccnc2)CC12CCN(C(=O)c1ccc[nH]1)CC2 (stereo not given),-0.8841%
20,CCCn1cc(-c2cc(C(=O)N(C)C)c3ccc(C)cc3n2)cn1,103.4%
21,NC(=O)N1CCc2cc(C(=O)O)c(-c3ccsc3)nc2CC1.O=C(O)C(F)(F)F,-21.16%
22,Cc1ccc(-c2cc(C(=O)NCCCc3csc(N)n3)[nH]n2)o1,17.13%
23,Cc1nc2c(c(NC(C)C)n1)CCN(C1CCOCC1)CC2.O=C(O)C(F)(F)F,-10.52%
24,Cc1cccc(S(=O)(=O)NCc2cccc(CS(C)(=O)=O)c2)c1,-26.55%

row,SMILES,Percent Effect
1,COc1ccccc1S(=O)(=O)N1CC(N(C)C)Cc2ccccc21 (stereo not given),4.709%
2,CCOC1CCN(CC(=O)Nc2oc(C)c3c(C)n[nH]c(=O)c23)CC1,-5.173%
3,Cn1cc(C(C)(O)CNc2ccc(C(F)(F)F)cn2)cn1 (stereo not given),-6.245%
4,Cc1nnc([C@@]23CCO[C@@H]2CCN(Cc2nccs2)C3)o1,93.98%
5,Cc1nnc(CN2CCN(CCOc3ccccc3C#N)CC2)n1C,-3.944%
6,O=C(NC1CCc2c(ccc(=O)n2CC2CC2)C1)c1cscn1 (stereo not given),-44.11%
7,O=C(O)Cn1ccc(=O)c2cc(Cl)ccc21,96.7%
8,CC(C)=Cc1c(-c2ccccc2)ncn1CCS(C)(=O)=O,-13.72%
9,Cc1ccc2nc(C)c(C)c(C(=O)N3CCN(c4nccs4)CC3)c2c1,-13.27%
10,O=C1NCCO[C@H]2CN(C(=O)Cc3cccs3)CC[C@@H]12,-57.9%
11,Cn1ccnc1CN1CCN(CC(O)c2ccc(F)cc2)CC1 (stereo not given),154.5%
12,Cc1cnn(C2CN(CC(=O)N(C)Cc3cccs3)C2)c1,-27.07%
13,CC(C)(C)C(O)CN1CCN(CC(=O)NC(C2CC2)C2CC2)CC1 (stereo not given),12.33%
14,CC(C)C(=O)NC1CC2(CCN(CC(=O)N(C)C)CC2)c2ccccc21.O=C(O)C(F)(F)F (stereo not given),105.8%
15,O=C(NCCc1ccccc1)N1CCC(C2OCCO2)CC1,12.73%
16,CCOc1ncc(NC(=O)c2ccco2)c(OCC)n1,6.887%
17,O=C(O)C(F)(F)F.O=C([C@@H]1C[C@@H]2CCN(C3CCOCC3)C[C@H]2O1)N1CCOCC1,89.37%
18,CCCN1CCCn2nc(CNC(=O)CC3CCS(=O)(=O)C3)cc2C1 (stereo not given),-3.917%
19,CC(C)CN1CC(C(=O)NCc2cccnc2-n2cccn2)CC1=O (stereo not given),126%
20,O=C(O)C(F)(F)F.c1cnc(N2CCO[C@H]3[C@H](OCCN4CCCC4)CC[C@@H]32)nc1,-8.905%
21,COC(=O)CCCNC(=O)c1cc(COc2cncc(Cl)c2)on1,3.929%
22,CC1=N[C@@]2(CC[C@@H]3CN(C(=O)NC(C)C)C[C@@H]32)C(=O)N1CC(C)C,1.346%
23,COC(CNC(=O)CNC(=O)c1ccccc1)c1cccc(Cl)c1 (stereo not given),-36.87%

# From ChEMBL document CHEMBL3988442, “University of Dundee, Small-Polar-MMV Screening Library” (2021)
